Results from PubChem BioAssay (Tox21).
Several values for one entry are separate records, joined by “and”; a condition that tells them apart may be missing. Equal values may be shown once. Inconclusive results are not listed. Activity calls are given as the source filed them. Unless noted, calls come from the whole dose curve; as a rule, active = well fitted curve in the direction sought with a large enough effect in the repeat runs; inconclusive = weak or mixed curves; inactive = no such curve, though single readings can be large; an effect the other way counts as inactive or inconclusive.

Columns and labels:
[1] = biological target: Androgen receptor (Homo sapiens) (UniProt P10275); assay: qHTS assay to identify small molecule agonists of the androgen receptor (AR) signaling pathway in the presence of an antagonist (AID 1259381; calls by dose curve; note: nearly all actives have a fitted effect of over 15% in size)
Method in brief: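 MDA-kb2 cells, 3,000/well, rested 5hr at 37C/0% CO2 → nilutamide 3.0uM final or buffer → compounds, 15 conc. → 16hr at 37C → ONE-Glo, 30min RT → luminescence.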

[2] = qHTS assay to identify small molecule antagonists of the estrogen receptor beta (ER-beta) signaling pathway - cell viability counter screen (AID 1259382); note: nearly all actives have a fitted effect of over 55% in size; note: potency is the fitted concentration of half-maximal effect
Method in brief: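 Cells: ER-beta-UAS-bla HEK293T, 2,000/well, 2% CS-FBS, 6 hr settle. Cpd + E2 (1nM final), 16 hr, 37C/5% CO2. Bla FRET substrate 2 hr RT, then CellTiter-Glo 30 min RT, luminescence.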

[3] = biological target: Estrogen receptor (Homo sapiens) (UniProt P03372); assay: qHTS assay to identify small molecule agonists of the estrogen receptor alpha (ER-alpha) signaling pathway in the presence of an antagonist (AID 1259383; calls by dose curve; note: top concentration of the series differs between compounds; nearly all actives have a fitted effect of over 15% in size)
Method in brief: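 VM7Luc4E2, endog. ER-alpha + 4×ERE-luc; charcoal-stripped FBS, phenol red-free, 5 d; 24hr plating; +10.0nM ICI-182,780 (final); cpds 15 conc, 22hr, 37C/5% CO2; ONE-Glo luminescence.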

[4] = qHTS assay to identify small molecule agonists or antagonists of the thyroid stimulating hormone receptor (TSHR) signaling pathway - wild type cell line counter screen (AID 1259384; calls by dose curve)
Method in brief: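 Wild-type HEK293 cells were plated 18 h at 37 C/5% CO2, pin-dosed with compound plus Ro20-1724 medium, held 30 min at room temperature, then given cAMP-d2 and anti-cAMP-cryptate; fluorescence was read after 1 h. Fifteen concentrations, triplicate.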

[5] = qHTS assay to identify small molecule agonists of the estrogen receptor alpha (ER-alpha) signaling pathway in the presence of an antagonist - cell viability counter screen (AID 1259386);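 note: cells exposed to compounds for 22 h at 37 °C before the viability read; nearly all actives have a fitted effect of over 30% in size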; note: potency is the fitted concentration of half-maximal effect
Method in brief: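 VM7Luc4E2, stripped-serum pre-culture 5 d; 24hr plating; +ICI-182,780 10.0nM final; cpds 15 conc, 22hr, 37C/5% CO2; CellTiter-Fluor added at 21hr, fluorescence 1hr later.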

[6] = biological target: Progesterone receptor (Homo sapiens) (UniProt P06401); assay: qHTS assay to identify small molecule agonists of the progesterone receptor (PR) signaling pathway (AID 1346784; calls by dose curve; note: nearly all actives have a fitted effect of over 30% in size)
Method in brief: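 Using charcoal-stripped serum (2%) to limit endogenous steroids, PR-UAS-bla HEK 293T cells received compounds for 16 hr at 37C after 6 hr plating; beta-lactamase FRET fluorescence was recorded following 2 hr substrate loading at room temperature.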

[7] = biological target: Progesterone receptor (Homo sapiens) (UniProt P06401); assay: qHTS assay to identify small molecule antagonists of the progesterone receptor (PR) signaling pathway (AID 1346795; active = well fitted inhibition curve with a large enough effect in the signal ratio in the repeat runs, not every such curve was filed as active; the % refers to the signal ratio; note: potency is the fitted concentration of half-maximal effect)
Method in brief: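 Inhibition of R5020-induced (1 nM final) beta-lactamase reporter signal in PR-UAS-bla HEK293T cells was scored by FRET fluorescence after overnight (16 hr) compound treatment.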

[8] = qHTS assay to identify small molecule agonists of the progesterone receptor (PR) signaling pathway - cell viability counter screen (AID 1346799; calls by dose curve; note: nearly all actives have a fitted effect of over 45% in size; note: potency is the fitted concentration of half-maximal effect)
Method in brief: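 Cytotoxicity in PR-bla HEK293T cells: 16 h compound, 37C; CellTiter-Glo added post-FRET read; luminescence after 30 min RT.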

[9] = qHTS assay to identify small molecule antagonists of the TGF-beta/Smad signaling pathway - cell viability counter screen (AID 1346824); note: nearly all actives have a fitted effect of over 50% in size; note: potency is the fitted concentration of half-maximal effect
Method in brief: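 SBE-bla HEK 293T cells were plated overnight at 37 C, then given compounds in DMSO plus TGF-beta1 (added as 0.25 ng/mL solution) for 5 hr. After the bla read, CellTiter-Glo was added to the same wells and luminescence read after 30 min at room temperature.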

[10] = qHTS assay to identify small molecule agonists of the TGF-beta/Smad signaling pathway - cell viability counter screen (AID 1346829); note: nearly all actives have a fitted effect of over 45% in size; note: potency is the fitted concentration of half-maximal effect
Method in brief: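 Compound-treated SBE-bla HEK 293T cells (5 hr, 37 C) were assessed for viability with CellTiter-Glo in parallel with the reporter read.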

[11] = qHTS assay to identify small molecule agonists of the TGF-beta/Smad signaling pathway (AID 1346859; active = well fitted activation curve with a large enough effect in the signal ratio in the repeat runs, not every such curve was filed as active; the % refers to the signal ratio; note: series mostly up to about 77 µM)
Method in brief: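 Stable Smad binding element-beta-lactamase HEK 293T cells; 5 hr compound exposure at 37 C under 5% CO2; 2 hr room-temperature substrate step; fluorescence excited at 405 nm, collected at 460 nm and 530 nm.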

[12] = Human pregnane X receptor (PXR) small molecule agonists, qHTS cell viability counter screen (AID 1346977); note: nearly all actives have a fitted effect of over 50% in size; note: potency is the fitted concentration of half-maximal effect
Method in brief: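 Readout is CellTiter-Fluor fluorescence from PXR-Luc HepG2 cells. Plated cells rested 5hr, then were treated with compounds for 24hr at 37C and 5% CO2, with reagent present during the last hour.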

[13] = qHTS assay to identify small molecule agonists of the androgen receptor (AR) signaling pathway in the presence of an antagonist - cell viability counter screen (AID 1259379);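 note: MDA-kb2 human breast cancer cells carrying an MMTV luciferase reporter; series mostly up to about 92 µM; nearly all actives have a fitted effect of over 25% in size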
Method in brief: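 Cells: MDA-kb2 (MMTV-luc, AR and GR elements), 3,000/well, 5 hr settle. Added: nilutamide 3.0uM final, then compounds (15 conc.). Incubation: 16 hr, 37C, no CO2. Read-out: CellTiter-Fluor, 1 hr, fluorescence.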

[14] = qHTS assay to identify small molecule antagonists of the progesterone receptor (PR) signaling pathway - cell viability counter screen (AID 1346798); note: nearly all actives have a fitted effect of over 50% in size; note: potency is the fitted concentration of half-maximal effect
Method in brief: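 ATP content as viability readout: CellTiter-Glo luminescence, 30 min room temperature, in PR-UAS-bla HEK293T cells after 16 hr compound/R5020 treatment at 37C and 5% CO2.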

[15] = biological target: Thyrotropin-releasing hormone receptor (Homo sapiens) (UniProt P34981); assay: qHTS assay to identify small molecule antagonists of the thyrotropin-releasing hormone receptor (TRHR) signaling pathway (AID 1346877; active = well fitted inhibition curve with a large enough effect in the repeat runs, not every such curve was filed as active; note: series mostly up to about 51 µM)
Method in brief: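 Intracellular calcium fluorescence, read kinetically every second over 3 min, reports TRH-evoked signalling in HEK293 cells carrying TRHR. Test compounds were added 5 min ahead of a 1 nM TRH challenge.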

[16] = biological target: Thyrotropin-releasing hormone receptor (Homo sapiens) (UniProt P34981); assay: qHTS assay to identify small molecule agonists of the thyrotropin-releasing hormone receptor (TRHR) signaling pathway (AID 1346891; calls by dose curve;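 note: HEK293 cells expressing TRHR with calcium dye readout; series mostly up to about 58 µM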)
Method in brief: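 In 1536-format, 1500 TRHR-Hek293 cells per well grew 18 h, took up calcium dye for 2 h at 37 °C, received compound, and were read kinetically; 15-point titrations, triplicates.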

[17] = biological target: Thyrotropin receptor (Homo sapiens) (UniProt P16473); assay: qHTS assay to identify small molecule antagonists of the thyroid stimulating hormone receptor (TSHR) signaling pathway (AID 1259385; calls by dose curve; note: nearly all actives have a fitted effect of over 20% in size; note: potency is the fitted concentration of half-maximal effect)
Method in brief: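 TSHR-HEK293 cells were plated and held 18 h at 37C/5% CO2, then given compound plus Ro20-1724 and stimulated with TSH at 1.5 ng/mL final. After 30 min at room temperature, cAMP was detected with cAMP-d2/anti-cAMP-cryptate (1 h) by fluorescence.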

[18] = qHTS assay to identify small molecule agonists of the estrogen receptor beta (ER-beta) signaling pathway - cell viability counter screen (AID 1259380); note: nearly all actives have a fitted effect of over 30% in size; note: potency is the fitted concentration of half-maximal effect
Method in brief: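 HEK293T ER-beta-UAS-bla; 2% CS-FBS; 6 hr pre-plate, 16 hr cpd at 37C/5% CO2; LiveBLAzer read first, then CellTiter-Glo 30 min RT, luminescence.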

Measured: Potency

Sequence of Thyrotropin receptor (Homo sapiens) (P16473 whole entry, looked up): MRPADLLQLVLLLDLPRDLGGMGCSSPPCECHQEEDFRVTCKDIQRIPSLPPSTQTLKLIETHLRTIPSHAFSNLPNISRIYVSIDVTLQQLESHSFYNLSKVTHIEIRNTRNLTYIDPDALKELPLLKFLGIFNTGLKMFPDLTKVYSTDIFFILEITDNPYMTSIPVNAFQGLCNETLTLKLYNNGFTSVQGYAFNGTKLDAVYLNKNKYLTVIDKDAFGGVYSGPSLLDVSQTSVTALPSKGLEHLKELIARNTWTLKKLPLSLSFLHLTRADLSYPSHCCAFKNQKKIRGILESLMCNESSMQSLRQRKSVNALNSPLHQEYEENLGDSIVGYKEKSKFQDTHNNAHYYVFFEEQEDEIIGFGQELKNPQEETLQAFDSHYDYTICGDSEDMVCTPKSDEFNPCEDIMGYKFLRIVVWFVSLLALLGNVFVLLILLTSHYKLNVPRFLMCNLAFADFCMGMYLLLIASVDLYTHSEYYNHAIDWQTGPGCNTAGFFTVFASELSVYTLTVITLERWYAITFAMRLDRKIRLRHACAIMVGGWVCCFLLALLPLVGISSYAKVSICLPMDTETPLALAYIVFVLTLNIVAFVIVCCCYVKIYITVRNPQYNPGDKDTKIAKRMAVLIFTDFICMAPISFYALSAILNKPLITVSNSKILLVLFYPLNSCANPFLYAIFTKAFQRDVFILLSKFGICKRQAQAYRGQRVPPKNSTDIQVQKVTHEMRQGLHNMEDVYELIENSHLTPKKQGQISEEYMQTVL
Sequence of Progesterone receptor (Homo sapiens) (P06401 whole entry, looked up): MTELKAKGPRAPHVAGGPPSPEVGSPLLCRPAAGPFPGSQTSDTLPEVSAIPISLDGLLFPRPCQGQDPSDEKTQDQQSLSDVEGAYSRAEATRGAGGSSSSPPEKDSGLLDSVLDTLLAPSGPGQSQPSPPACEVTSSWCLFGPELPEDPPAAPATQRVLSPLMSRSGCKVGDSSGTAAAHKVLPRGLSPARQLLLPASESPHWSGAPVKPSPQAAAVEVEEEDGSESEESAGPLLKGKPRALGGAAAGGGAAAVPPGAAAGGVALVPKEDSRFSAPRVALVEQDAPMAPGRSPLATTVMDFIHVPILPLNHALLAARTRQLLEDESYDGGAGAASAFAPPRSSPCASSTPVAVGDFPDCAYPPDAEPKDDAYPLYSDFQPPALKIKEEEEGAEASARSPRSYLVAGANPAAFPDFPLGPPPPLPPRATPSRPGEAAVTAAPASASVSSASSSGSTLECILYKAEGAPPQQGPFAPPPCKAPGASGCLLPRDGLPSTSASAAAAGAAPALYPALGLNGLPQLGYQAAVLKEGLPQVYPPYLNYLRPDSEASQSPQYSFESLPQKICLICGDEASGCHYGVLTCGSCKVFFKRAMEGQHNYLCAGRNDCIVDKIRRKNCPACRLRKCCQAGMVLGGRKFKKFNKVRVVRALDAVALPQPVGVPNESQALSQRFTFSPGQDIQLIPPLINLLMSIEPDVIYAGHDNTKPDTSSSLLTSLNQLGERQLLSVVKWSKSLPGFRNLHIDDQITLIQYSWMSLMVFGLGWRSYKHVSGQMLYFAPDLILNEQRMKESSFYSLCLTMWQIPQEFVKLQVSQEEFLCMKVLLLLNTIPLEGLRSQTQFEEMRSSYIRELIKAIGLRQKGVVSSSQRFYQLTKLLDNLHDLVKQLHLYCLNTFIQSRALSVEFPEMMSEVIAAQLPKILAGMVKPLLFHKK
Sequence of Thyrotropin-releasing hormone receptor (Homo sapiens) (P34981 whole entry, looked up): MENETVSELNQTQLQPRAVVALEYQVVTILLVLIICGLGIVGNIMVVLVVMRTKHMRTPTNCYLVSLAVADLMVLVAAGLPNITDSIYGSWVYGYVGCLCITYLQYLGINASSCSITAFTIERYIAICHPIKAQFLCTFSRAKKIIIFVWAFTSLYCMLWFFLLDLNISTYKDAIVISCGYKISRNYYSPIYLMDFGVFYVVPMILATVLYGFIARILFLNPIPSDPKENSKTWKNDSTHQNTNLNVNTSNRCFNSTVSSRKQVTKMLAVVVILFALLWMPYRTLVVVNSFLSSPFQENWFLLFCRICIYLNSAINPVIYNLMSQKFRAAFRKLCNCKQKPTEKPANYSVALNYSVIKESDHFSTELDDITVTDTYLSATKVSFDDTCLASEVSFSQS
Sequence of Estrogen receptor (Homo sapiens) (P03372 whole entry, looked up): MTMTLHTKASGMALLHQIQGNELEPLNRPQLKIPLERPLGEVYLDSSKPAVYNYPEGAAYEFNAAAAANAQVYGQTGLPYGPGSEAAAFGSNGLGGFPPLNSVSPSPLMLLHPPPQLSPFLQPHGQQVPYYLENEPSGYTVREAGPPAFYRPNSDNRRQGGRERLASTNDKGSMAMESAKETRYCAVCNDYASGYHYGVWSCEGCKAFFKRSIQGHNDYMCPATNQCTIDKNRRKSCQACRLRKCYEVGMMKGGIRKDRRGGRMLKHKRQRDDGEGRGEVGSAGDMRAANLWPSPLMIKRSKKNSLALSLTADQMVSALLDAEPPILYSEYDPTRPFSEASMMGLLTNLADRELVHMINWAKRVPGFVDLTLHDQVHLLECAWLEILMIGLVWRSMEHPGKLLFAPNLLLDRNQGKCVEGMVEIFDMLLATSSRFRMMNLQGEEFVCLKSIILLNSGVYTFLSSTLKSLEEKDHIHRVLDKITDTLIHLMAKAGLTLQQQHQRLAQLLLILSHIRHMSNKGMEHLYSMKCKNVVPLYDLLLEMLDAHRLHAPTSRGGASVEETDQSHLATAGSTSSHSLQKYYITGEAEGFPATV
Sequence of Androgen receptor (Homo sapiens) (P10275 whole entry, looked up): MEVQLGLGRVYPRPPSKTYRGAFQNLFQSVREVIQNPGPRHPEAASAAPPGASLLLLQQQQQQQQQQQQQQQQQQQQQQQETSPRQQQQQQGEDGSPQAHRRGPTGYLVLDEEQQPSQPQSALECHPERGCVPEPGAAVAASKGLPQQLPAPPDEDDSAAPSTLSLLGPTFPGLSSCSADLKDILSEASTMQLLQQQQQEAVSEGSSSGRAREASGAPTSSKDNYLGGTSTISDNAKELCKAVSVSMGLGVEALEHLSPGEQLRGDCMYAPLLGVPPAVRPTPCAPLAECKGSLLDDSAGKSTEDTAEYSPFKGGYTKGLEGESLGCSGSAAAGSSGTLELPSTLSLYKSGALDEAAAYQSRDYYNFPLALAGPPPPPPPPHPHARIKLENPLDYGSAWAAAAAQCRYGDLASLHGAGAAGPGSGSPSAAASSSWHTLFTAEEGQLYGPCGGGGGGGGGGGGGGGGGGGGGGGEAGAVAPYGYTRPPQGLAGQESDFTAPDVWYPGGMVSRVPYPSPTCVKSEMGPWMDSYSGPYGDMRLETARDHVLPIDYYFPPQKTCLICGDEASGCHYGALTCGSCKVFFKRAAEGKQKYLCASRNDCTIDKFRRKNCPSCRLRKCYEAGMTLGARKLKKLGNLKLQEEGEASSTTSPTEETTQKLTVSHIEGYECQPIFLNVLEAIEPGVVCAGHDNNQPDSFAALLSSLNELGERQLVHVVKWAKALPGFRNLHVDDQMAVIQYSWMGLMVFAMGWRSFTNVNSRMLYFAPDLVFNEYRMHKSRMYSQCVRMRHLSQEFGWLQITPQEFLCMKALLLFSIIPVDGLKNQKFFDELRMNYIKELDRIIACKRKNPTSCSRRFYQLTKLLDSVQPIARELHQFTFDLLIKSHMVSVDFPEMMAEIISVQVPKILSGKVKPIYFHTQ

COP(=O)(OC)SCn1c(=O)oc2cc(Cl)cnc21
active: [12] 30.6 µM
not listed: [13] | [14] | [15] | [16] | [17] | [18]
inactive: all other assays above

[Cd+2].[Cl-].[Cl-]
active: [2] 34.7 µM and 54.5 µM | [5] 61.6 µM and 54.5 µM | [14] 4.36 µM and 2.73 µM | [8] 13.8 µM and 6.11 µM | [12] 794 nM and 344 nM
inactive: [13] | [10] | [11]

O=[N+]([O-])c1c2ccccc2cc2ccccc12
inactive: [4] | [9] | [10] | [15] | [16]
active: [14] 27 µM

CCCCCCCCCCCCBr
not listed: [1] | [2] | [7] | [8] | [14] | [18]
inactive: all other assays above

Cl/C=C\CCl
not listed: [1] | [3] | [15] | [16] | [18]
inactive: all other assays above

O=C(O)C1C2CCC(O2)C1C(=O)O (configuration not stated)
not listed: [1] | [3] | [7] | [8] | [12] | [14] | [18]
inactive: all other assays above

ClC1=C(Cl)[C@]2(Cl)[C@@H]3[C@@H]4C[C@@H]([C@H]5O[C@@H]45)[C@@H]3[C@@]1(Cl)C2(Cl)Cl
inactive: [3] | [4] | [5]

CCCCN(CCCC)C(=S)[S-].CCCCN(CCCC)C(=S)[S-].[Zn+2]
inactive: [3] | [9] | [10] | [11]
active: [2] 30.6 µM | [5] 24.3 µM | [7] 12.2 µM | [12] 13.7 µM

Nc1ccc(Sc2ccc(N)cc2)cc1
inactive: [13] | [3] | [4] | [17] | [5] | [10] | [11] | [15] | [16]

CSCCCN=C=S
not listed: [1] | [3] | [13] | [14]
inactive: all other assays above

[Hg+2].[I-].[I-]
inactive: [3]
active: [18] 5.45 µM | [2] 6.86 µM | [17] 43.3 µM | [5] 61.1 µM | [14] 6.11 µM | [8] 5.45 µM | [9] 49 µM | [10] 54.9 µM | [12] 48.6 µM

Nc1ccc(Cc2ccc(N)c(Cl)c2)cc1Cl
inactive: [3] | [4] | [17] | [9] | [10] | [11] | [15] | [16]
active: [18] 18.7 µM | [2] 46.9 µM | [7] 13.2 µM
